In the supplement of paper PMC8387472:
Counter-ions that a name gives are not always drawn. ± gives the standard deviation of the averaged measurements.

What follows are molecules tested on mESC LDLR-Dup GFP reporter (SpCas9 MH-deletion repair) (assay: fraction of GFP+ cells relative to DMSO control (fold change); higher = more MH-deletion repair to in-frame LDLR (or more editing)). Settings: 2 µM; 7 days post-transfection.

Row | Structure (SMILES) | fraction of GFP+ cells
1 | O=P1(NCCCl)OCCCN1CCCl (stereo not given) [Ifosfamide] | 1.11 ± 0.34
2 | Cc1cc(SCc2sc(-c3ccc(C(F)(F)F)c(F)c3)nc2C)ccc1OCC(=O)O | 1.72 ± 0.64
3 | C/C=C(\C)C(=O)N[C@@H](c1ccccc1)[C@@H](O)C(=O)O[C@H]1C[C@@]2(O)[C@@H](OC(=O)c3ccccc3)[C@@H]3[C@]4(OC(C)=O)CO[C@@H]4C[C@H](O)[C@@]3(C)C(=O)[C@H](OC(C)=O)C(=C1C)C2(C)C [Cephalomannine] | 1.54 ± 0.41
4 | C/C(O)=C(\C#N)C(=O)Nc1cc(Br)ccc1Br | 1.04 ± 0.32
5 | O=C(O)CCCc1ccc(N(CCCl)CCCl)cc1 [Chloroambucil] | 2.44 ± 0.046
6 | CCn1cc(C(=O)O)c(=O)c2cc3c(cc21)OCO3 [Oxolinic acid] | 0.941 ± 0.23
7 | COC[C@H]1OC(=O)c2coc3c2[C@@]1(C)C1=C(C3=O)[C@@H]2CCC(=O)[C@@]2(C)C[C@H]1OC(C)=O [Wortmannin] | 0.685 ± 0.098
8 | COc1ccc2c(c1)[nH]c1c(C)nccc12 [harmine hydrochloride] | 1.1 ± 0.11
9 | Cn1c(CCCC(=O)O)nc2cc(N(CCCl)CCCl)ccc21 [Bendamustine HCl] | 1.26 ± 0.33
10 | NC(=O)c1cc(N2CC2)c([N+](=O)[O-])cc1[N+](=O)[O-] | 1.43 ± 0.66
11 | CN1CCN(c2ccc([N+](=O)[O-])c3no[n+]([O-])c23)CC1 | 1.37 ± 0.088
12 | O=P1(N(CCCl)CCCl)NCCCO1 (stereo not given) [Cyclophosphamide Monohydrate] | 1.78 ± 0.27
13 | COc1ccc2c(c1)/C(=C/c1cnc[nH]1)C(=O)N2 | 1.29 ± 0.051
14 | CCN1CCN(C(=O)Cc2ccc(Nc3ncc(F)c(Nc4ccc(C(=O)Nc5ccccc5Cl)cc4)n3)cc2)CC1 [Aurora A Inhibitor I] | 0.548 ± 0.13
15 | C[C@H]1CCC/C=C/[C@@H]2C[C@H](O)C[C@H]2[C@H](O)/C=C/C(=O)O1 [Brefeldin A] | 0.627 ± 0.22
